# Laboratory results: PubChem BioAssay
# Values joined by “and” are separate entries in the source; they are usually repeats but may differ in a detail not shown here. Equal entries are not always repeated. Active and inactive are the calls of the source.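 The calls were made as follows, unless noted: active = compounds whose cell count with miR-34 switched on is under 0.7 times the count with it off; inactive = the rest.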
# Key:
# [1] = test system: Hepatitis C virus NS3 helicase; assay: blockers of NS3h binding to ssDNA – biochemical, fluorescence polarization, LOPAC1280 library, primary screen (AID 687035; in the data active = inhibition above about 37%); conditions: Purified HCV NS3 helicase, Cy5-dT15 ssDNA binding fluorescence polarization; stronger effect = higher value; concentration not given here
# [2] = Wnt pathway potentiators raising nuclear beta-catenin – imaging, WNT3A-conditioned medium, mouse C2C12, NPC library, primary screen (AID 1117326; in the data active = nuclear beta-catenin stimulation mostly above about 4.2%, no sharp cut-off; inactive = mostly below about 10%); conditions: stronger effect = higher value
# [3] = stimulators of insulin release from INS-1E, primary screen, cell-based, 5 mM glucose, NPC library (AID 1117329;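 active = compound raises insulin release from rat beta cells at 5 mM glucose, no numeric limit stated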); conditions: rat INS-1E insulin secretion, at 10 µM, stronger effect = higher value
# [4] = growth inhibition of GSK3B-pretreated HCT116 cells – cell-based, CellTiter-Glo, 0.2 to 20 µM (AID 1117336;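 active = compounds lowering colon cancer cell viability after pretreatment blocking the GSK3B kinase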); conditions: HCT116 viability after GSK3B inhibitor, at 20 µM, stronger effect = higher value
# [5] = inhibition of endothelial tube formation, primary screen, imaging, VEGF stimulated, CD31 staining, tube area, NPC library (AID 1117340;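 active = compound that reduces growth-factor-driven endothelial tube area in a mixed cell culture, no cutoff stated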); conditions: VEGF-stimulated ADSC/ECFC co-culture, at 10 µM, stronger effect = higher value
# [6] = GLP1 release stimulators, primary, NCI-H716, NPC library (AID 1117341;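 active = compound raises GLP1 secretion from the human gut endocrine cells, with no numeric limit stated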); conditions: NCI-H716 cells, at 10 µM, stronger effect = higher value
# [7] = HCT116 colon cancer cell growth inhibition, primary screen, CellTiter-Glo luminescence, NPC library (AID 1117342;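 active = compounds that lower survival of HCT116 colon cancer cells in the luminescence readout, no numeric limit stated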); conditions: at 20 µM (top of the series)
# [8] = reduced SW480 viability measured with CellTiter-Glo, NPC library, primary (AID 1117343;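 active = compounds that lower viability of the colon cancer cells in the luminescence readout, with no numeric limit stated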); conditions: CellTiter-Glo luminescence; at 20 µM (top of the series)
# [9] = NPC library primary testing for decreased DLD-1 cell viability via CellTiter-Glo (AID 1117346;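 active = compounds that lower survival of DLD-1 colon cancer cells in the luminescence readout, no cutoff given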); conditions: DLD-1 viability, CellTiter-Glo luminescence; at 20 µM (top of the series)
# [10] = viability loss with induced miR-34 in A549 – imaging, A549 dox-inducible miR-34, nuclei and caspase counts, primary screen (AID 1347080); conditions: A549 miR-34 inducible, Hoechst nuclei count, 48 h
# [11] = galactose survival enhancers in mitochondrial complex I cybrids – cell-based, galactose medium, ATP luminescence, primary screen (AID 1645843;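 active = z-score of at least 1.8 in each of two replicates, scored against plate mean and spread of sample wells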;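 also: positive z means more ATP and so rescue of galactose-driven cybrid death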); conditions: complex I mutant cybrid cells, 72 h, stronger effect = higher value
# [12] = EMT-state selective cytotoxicity in co-culture – imaging, PC-3E GFP, TEM4-18 mCherry, primary screen (AID 1345086;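 active = compounds killing one labelled cell type while sparing the other, by normalised counts and ratio limits, not self-fluorescent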;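 also: cells exposed to compound for 72 h before imaging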;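 as to red/green cell ratio (normalised): normalised mesenchymal count divided by normalised epithelial count so high means epithelial killing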); conditions: PC-3E GFP / TEM4-18 mCherry co-culture, imaging cell counts, at 1 µM
# [13] = biological target: NAD(+) hydrolase SARM1 (Homo sapiens) (UniProt Q6SZW1); assay: blocking NAD cleavage by SARM1 SAM-TIR – cell lysate, NAD-Glo luminescence (AID 1508614;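 active = compound whose remaining NAD level is above about 45 nM, limit read from the data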;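 also: higher remaining NAD means stronger inhibition of SARM1 NADase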); conditions: SAM-TIR HEK293T lysate NADase, at 1 µM, stronger effect = higher value
# [14] = compounds altering viability of human ES cells (AID 493140; call rule not given here;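 also: cells exposed to compounds for four days before counting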); conditions: human embryonic stem cell survival screen; stronger effect = higher value
# [15] = P. berghei load reduction in hepatocytes – cell-based, HepG2, luciferase luminescence, HepG2 viability, primary screen (AID 624349; in the data active = parasite load remaining mostly below about 12%, no sharp cut-off; inactive = mostly above about 10%;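 also: 100% = mean of DMSO negative control wells on the same plate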); conditions: P. berghei liver stage in HepG2, luciferase luminescence, concentration not given here; parasite load remaining: stronger effect = lower value; viability: measured here: HepG2 viability without parasites
# [16] = MELAS cybrid and Rieske KO viability enhancers – cell-based, MELAS cybrids, Rieske KO mouse fibroblasts, CellTiter-Glo, primary screen (AID 1508586;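 active = mean z-score across replicates of 1.96 or higher in either the MELAS or the Rieske mutant cell line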;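 also: z relative to plate mean and SD of compound and empty wells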); conditions: low glucose
# [17] = measured here: relative caspase fold change +Dox/-Dox
# [18] = measured here: total cells with miR-34 induction, stronger effect = lower value
# [19] = measured here: total cells without miR-34 induction
# [20] = MELAS cybrid survival, CellTiter-Glo 48 h, stronger effect = higher value
# [21] = Rieske KO mouse fibroblast survival, CellTiter-Glo 72 h
# [22] = stronger effect = lower value, cell number ratio, induced over uninduced
# Sequence of NAD(+) hydrolase SARM1 (Homo sapiens) (Q6SZW1 whole entry, looked up): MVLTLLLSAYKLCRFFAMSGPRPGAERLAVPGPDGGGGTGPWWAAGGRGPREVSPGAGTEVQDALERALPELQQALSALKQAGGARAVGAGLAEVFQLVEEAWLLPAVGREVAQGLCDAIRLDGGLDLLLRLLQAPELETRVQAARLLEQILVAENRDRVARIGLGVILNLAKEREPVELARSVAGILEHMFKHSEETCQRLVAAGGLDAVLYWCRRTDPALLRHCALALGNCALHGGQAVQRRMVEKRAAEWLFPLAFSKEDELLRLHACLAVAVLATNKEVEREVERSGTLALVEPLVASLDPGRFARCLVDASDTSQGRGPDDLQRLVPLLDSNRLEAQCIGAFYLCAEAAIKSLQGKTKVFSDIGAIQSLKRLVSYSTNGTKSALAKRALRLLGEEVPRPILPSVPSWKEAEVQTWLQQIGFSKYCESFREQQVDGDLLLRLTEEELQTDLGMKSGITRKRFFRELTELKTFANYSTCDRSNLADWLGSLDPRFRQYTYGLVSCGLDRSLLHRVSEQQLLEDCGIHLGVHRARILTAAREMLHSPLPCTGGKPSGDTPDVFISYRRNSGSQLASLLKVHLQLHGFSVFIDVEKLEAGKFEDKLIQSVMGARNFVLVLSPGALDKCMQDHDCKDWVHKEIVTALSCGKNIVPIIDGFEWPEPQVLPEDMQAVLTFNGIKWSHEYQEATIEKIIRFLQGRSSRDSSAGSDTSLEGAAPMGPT
smiles,measurement,setting,value
Cc1ncsc1CCCl,inhibition,[1],-2% (inactive)
same,nuclear beta-catenin stimulation,[2]; at 10 µM,1% (inactive)
same,nuclear beta-catenin stimulation,"[2]; stimulation, at 2 µM",2.4%
same,insulin secretion stimulation,[3],-0.8% (inactive)
same,viability decrease,[4],-208% (inactive)
same,tube area decrease,[5],-22% (inactive)
same,GLP1 secretion stimulation,[6],-0.4% (inactive)
same,inhibition of viability,[7],-3.1% (inactive)
same,viability decrease (inhibition),[8],43.8% (inactive)
same,viability decrease (inhibition),[9],72.4% (active)
same,fold change,[10]; stronger effect = lower value,0.959 (inactive) and 0.961 (inactive)
same,fold change,[10]; [17],0.758 and 0.938
same,cell count,[10]; [18],9720 and 8120
same,cell count,[10]; [19],10100 and 8450
same,z-score,[11],0.7 (inactive) and 0.075 (inactive)
CCOC(=O)CC(SP(=S)(OC)OC)C(=O)OCC (configuration not stated),nuclear beta-catenin stimulation,[2]; at 10 µM,1% (inactive)
same,nuclear beta-catenin stimulation,"[2]; stimulation, at 2 µM",-0.1%
same,insulin secretion stimulation,[3],-1.5% (inactive)
same,viability decrease,[4],-29.7% (inactive)
same,tube area decrease,[5],18% (inactive)
same,GLP1 secretion stimulation,[6],0.7% (inactive)
same,inhibition of viability,[7],-0.33% (inactive)
same,viability decrease (inhibition),[8],27% (inactive)
same,viability decrease (inhibition),[9],-18% (inactive)
same,red/green cell ratio (normalised),[12]; actives lie on both sides,1.05 (inactive)
same,normalised cell number,[12]; measured here: epithelial PC-3E GFP cell survival,1.11
same,normalised cell number,[12]; measured here: mesenchymal TEM4-18 mCherry cell survival,1.16
same,fold change,[10]; stronger effect = lower value,0.857 (inactive)
same,fold change,[10]; [17],0.964
same,cell count,[10]; [18],7400
same,cell count,[10]; [19],8640
same,remaining NAD,[13],10 nM (inactive)
CCOc1cc(C=O)ccc1O,nuclear beta-catenin stimulation,[2]; at 10 µM,-1.6% (inactive)
same,nuclear beta-catenin stimulation,"[2]; stimulation, at 2 µM",-0.8%
same,insulin secretion stimulation,[3],0.4% (inactive)
same,viability decrease,[4],5.6% (inactive)
same,tube area decrease,[5],0.8% (inactive)
same,GLP1 secretion stimulation,[6],-3.6% (inactive)
same,inhibition of viability,[7],6% (inactive)
same,viability decrease (inhibition),[8],6.9% (inactive)
same,viability decrease (inhibition),[9],-3% (inactive)
same,remaining NAD,[13],10 nM (inactive)
CC(=O)OCC1=C(C(=O)O)N2C(=O)[C@@H](N)[C@H]2SC1,survival,[14],9.33 (inactive)
same,parasite load remaining,[15],107% (inactive) and 94.3% (inactive)
same,viability,[15],91.6% and 74.9%
same,nuclear beta-catenin stimulation,[2]; at 10 µM,-0.8% (inactive)
same,nuclear beta-catenin stimulation,"[2]; stimulation, at 2 µM",0.2%
same,insulin secretion stimulation,[3],-2.9% (inactive)
same,viability decrease,[4],27.2% (inactive)
same,tube area decrease,[5],10.2% (inactive)
same,GLP1 secretion stimulation,[6],1.9% (inactive)
same,inhibition of viability,[7],-5.2% (inactive)
same,viability decrease (inhibition),[8],82.6% (active)
same,viability decrease (inhibition),[9],29.3% (inactive)
same,fold change,[10]; stronger effect = lower value,0.918 (inactive)
same,fold change,[10]; [17],1.55
same,cell count,[10]; [18],8570
same,cell count,[10]; [19],9340
same,z-score,[16]; [20],0.366 (inactive)
same,z-score,[16]; [21],-0.158
CCOC(=O)c1ccccc1C(=O)OCC,nuclear beta-catenin stimulation,[2]; at 10 µM,-0.2% (inactive)
same,nuclear beta-catenin stimulation,"[2]; stimulation, at 2 µM",-0.3%
same,insulin secretion stimulation,[3],2.85% (inactive)
same,GLP1 secretion stimulation,[6],0.4% (inactive)
O=C1OC2(c3cc(Br)c(O)cc3Oc3c2cc(Br)c(O)[c]3[Hg])c2ccccc21 (configuration not stated),parasite load remaining,[15],65.8% (inactive)
same,viability,[15],84.8%
same,nuclear beta-catenin stimulation,[2]; at 10 µM,57.5% (active)
same,nuclear beta-catenin stimulation,"[2]; stimulation, at 2 µM",3.4%
same,insulin secretion stimulation,[3],7.2% (inactive)
same,viability decrease,[4],77.7% (active)
same,tube area decrease,[5],-234% (inactive)
same,GLP1 secretion stimulation,[6],-1.4% (inactive)
same,inhibition of viability,[7],52.1% (active)
same,viability decrease (inhibition),[8],11.7% (inactive)
same,viability decrease (inhibition),[9],38.2% (inactive)
same,fold change,[10]; [22],0.885 (inactive)
same,fold change,[10]; [17],1.08
same,cell count,[10]; [18],9490
same,cell count,[10]; [19],10700
same,z-score,[16]; [20],-0.831 (inactive)
same,z-score,[16]; [21],0.0245
CCNCC(O)c1cccc(O)c1 (configuration not stated),survival,[14],9.33 (inactive)
same,parasite load remaining,[15],95% (inactive)
same,viability,[15],69.4%
same,nuclear beta-catenin stimulation,[2]; at 10 µM,-1.1% (inactive)
same,nuclear beta-catenin stimulation,"[2]; stimulation, at 2 µM",2.2%
same,insulin secretion stimulation,[3],0.6% (inactive)
same,viability decrease,[4],-11.3% (inactive)
same,tube area decrease,[5],0.2% (inactive)
same,GLP1 secretion stimulation,[6],-2.7% (inactive)
same,inhibition of viability,[7],1.7% (inactive)
same,viability decrease (inhibition),[8],15.1% (inactive)
same,viability decrease (inhibition),[9],-2.7% (inactive)
same,fold change,[10]; [22],0.936 (inactive)
same,fold change,[10]; [17],0.593
same,cell count,[10]; [18],9690
same,cell count,[10]; [19],10400
same,z-score,[16]; [20],0.575 (inactive)
same,z-score,[16]; [21],0.102
CC(C)NCC(O)c1ccccc1Cl (configuration not stated),nuclear beta-catenin stimulation,[2]; at 10 µM,-0.5% (inactive)
same,nuclear beta-catenin stimulation,"[2]; stimulation, at 2 µM",0.8%
same,insulin secretion stimulation,[3],11.3% (inactive)
same,viability decrease,[4],-4.5% (inactive)
same,tube area decrease,[5],8.9% (inactive)
same,GLP1 secretion stimulation,[6],3.1% (inactive)
same,inhibition of viability,[7],0.8% (inactive)
same,viability decrease (inhibition),[8],23.3% (inactive)
same,viability decrease (inhibition),[9],9% (inactive)
same,fold change,[10]; [22],0.961 (inactive)
same,fold change,[10]; [17],0.533
same,cell count,[10]; [18],8950
same,cell count,[10]; [19],9320
same,z-score,[16]; [20],-0.27 (inactive)
same,z-score,[16]; [21],-0.204
ClC1=C(Cl)C2(Cl)C(CBr)CC1(Cl)C2(Cl)Cl (configuration not stated),nuclear beta-catenin stimulation,[2]; at 10 µM,1.7% (inactive)
same,nuclear beta-catenin stimulation,"[2]; stimulation, at 2 µM",5.3%
same,insulin secretion stimulation,[3],0.2% (inactive)
same,GLP1 secretion stimulation,[6],16.3% (inactive)
Clc1ccc(CCC(Cn2ccnc2)Sc2c(Cl)cccc2Cl)cc1 (configuration not stated),survival,[14],15 (inactive)
same,parasite load remaining,[15],5.94% (inactive) and 63.9% (inactive)
same,viability,[15],103% and 82.5%
same,nuclear beta-catenin stimulation,[2]; at 10 µM,15.6% (inactive)
same,nuclear beta-catenin stimulation,"[2]; stimulation, at 2 µM",4.3%
same,insulin secretion stimulation,[3],-0.2% (inactive)
same,viability decrease,[4],101% (active)
same,tube area decrease,[5],109% (active)
same,GLP1 secretion stimulation,[6],20.8% (active)
same,inhibition of viability,[7],101% (active)
same,viability decrease (inhibition),[8],123% (active)
same,viability decrease (inhibition),[9],103% (active)
same,fold change,[10]; stronger effect = lower value,0.969 (inactive) and 0.821 (inactive) and 0.887 (inactive)
same,fold change,[10]; [17],0.807 and 1.54 and 0.572
same,cell count,[10]; [18],5090 and 6860 and 7040
same,cell count,[10]; [19],5260 and 8350 and 7940
same,z-score,[16]; [20],0.075 (inactive) and -0.442 (inactive)
same,z-score,[16]; [21],-0.608 and 0.109
COc1ccc2c(c1OC)CN1CCc3cc4c(cc3C1C2)OCO4 (configuration not stated),survival,[14],0.583 (inactive)
same,parasite load remaining,[15],82.7% (inactive)
same,viability,[15],89.1%
same,nuclear beta-catenin stimulation,[2]; at 10 µM,2.2% (inactive)
same,nuclear beta-catenin stimulation,"[2]; stimulation, at 2 µM",2.8%
same,insulin secretion stimulation,[3],1.5% (inactive)
same,viability decrease,[4],34.2% (inactive)
same,tube area decrease,[5],1.4% (inactive)
same,GLP1 secretion stimulation,[6],-1% (inactive)
same,inhibition of viability,[7],49.3% (inactive)
same,viability decrease (inhibition),[8],-5.2% (inactive)
same,viability decrease (inhibition),[9],21.3% (inactive)
same,fold change,[10]; stronger effect = lower value,0.795 (inactive)
same,fold change,[10]; [17],1.12
same,cell count,[10]; [18],8510
same,cell count,[10]; [19],10700
